# Data as given in PubChem BioAssay AID1159580 (chemical genetic matrix, 2015).
# Values joined by “and” are separate entries in the source; they are usually repeats but may differ in a detail not shown here. Identical values can stand only once. In all, about 5,500 compounds went through this assay and about 2,000 (36%) were called active. Inconclusive results (about 18%) are left out. Rule as the data show it: active = normalized growth mostly below about 0.91 (no sharp cut-off); inconclusive = no clear call, values can overlap the other calls; inactive = mostly above about 0.92. The list shows a part of the results.
# Assay: chemical genetic growth profiling, strain panel (AID 1159580);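 also: tested at 20 µM; growth read once vehicle control cultures reached saturation at 30 °C; 1 = growth at the plate median or of vehicle wells; lower values mean less growth of the strain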
# Conditions: S. cerevisiae deletion strains, growth OD
structure (smiles),measurement,setting,value
COc1cc2c(cc1OC)C(=O)C(CC1CCN(Cc3ccccc3)CC1)C2 (stereo not given),normalized growth,"locus YAL013W, strain DEP1, stronger effect = lower value",0.953 (inactive)
same,normalized growth,"locus YAL021C, strain ccr4, stronger effect = lower value",0.942 (inactive)
same,normalized growth,"locus YAL026C, strain drs2, stronger effect = lower value",0.606 (active)
same,normalized growth,"locus YAL030W, strain snc1, stronger effect = lower value",1.01 (inactive)
same,normalized growth,"locus YBL061C, strain skt5, stronger effect = lower value",0.974 (inactive)
same,normalized growth,"locus YBR009C, strain hhf1, stronger effect = lower value",0.975 (inactive)
same,normalized growth,"locus YBR021W, strain FUR4, stronger effect = lower value",1.03 (inactive)
same,normalized growth,"locus YBR023C, strain chs3, stronger effect = lower value",0.988 (inactive)
same,normalized growth,"locus YBR171W, strain sec66, stronger effect = lower value",1.03 (inactive)
same,normalized growth,"locus YBR229C, strain ROT2, stronger effect = lower value",1.01 (inactive)
same,normalized growth,"locus YBR279W, strain paf1, stronger effect = lower value",0.972 (inactive)
same,normalized growth,"locus YCL011C, strain gbp2, stronger effect = lower value",0.978 (inactive)
same,normalized growth,"locus YCL016C, strain dcc1, stronger effect = lower value",0.986 (inactive)
same,normalized growth,"locus YCL029C, strain bik1, stronger effect = lower value",0.989 (inactive)
same,normalized growth,"locus YCL061C, strain MRC1, stronger effect = lower value",0.967 (inactive)
same,normalized growth,"locus YCL069W, strain vba3, stronger effect = lower value",1.02 (inactive)
same,normalized growth,"locus YCR088W, strain abp1, stronger effect = lower value",1.01 (inactive)
same,normalized growth,"locus YDL005C, strain med2, stronger effect = lower value",1.03 (inactive)
same,normalized growth,"locus YDL035C, strain GPR1, stronger effect = lower value",0.869 (inactive)
same,normalized growth,"locus YDL040C, strain nat1, stronger effect = lower value",0.981 (inactive)
same,normalized growth,"locus YDL074C, strain BRE1, stronger effect = lower value",0.734 (active)
same,normalized growth,"locus YDL101C, strain DUN1, stronger effect = lower value",0.948 (inactive)
same,normalized growth,"locus YDL134C, strain PPH21, stronger effect = lower value",0.798 (active)
same,normalized growth,"locus YDL185W, strain tfp1, stronger effect = lower value",0.998 (inactive)
same,normalized growth,"locus YDL192W, strain arf1, stronger effect = lower value",0.926 (inactive)
same,normalized growth,"locus YDR001C, strain nth1, stronger effect = lower value",1.02 (inactive)
same,normalized growth,"locus YDR069C, strain doa4, stronger effect = lower value",0.935 (inactive)
same,normalized growth,"locus YDR101C, strain arx1, stronger effect = lower value",0.904 (active)
same,normalized growth,"locus YDR137W, strain rgp1, stronger effect = lower value",0.627 (active)
same,normalized growth,"locus YDR150W, strain NUM1, stronger effect = lower value",0.977 (inactive)
same,normalized growth,"locus YDR159W, strain sac3, stronger effect = lower value",0.953 (inactive)
same,normalized growth,"locus YDR162C, strain NBP2, stronger effect = lower value",0.807 (active)
same,normalized growth,"locus YDR195W, strain ref2",1.08 (inactive)
same,normalized growth,"locus YDR297W, strain sur2, stronger effect = lower value",0.989 (inactive)
same,normalized growth,"locus YDR318W, strain mcm21, stronger effect = lower value",0.913 (active)
same,normalized growth,"locus YDR334W, strain swr1, stronger effect = lower value",1.02 (inactive)
same,normalized growth,"locus YDR335W, strain msn5, stronger effect = lower value",0.999 (inactive)
same,normalized growth,"locus YDR388W, stronger effect = lower value",0.998 (inactive)
same,normalized growth,"locus YDR392W, strain spt3, stronger effect = lower value",1.09 (inactive)
same,normalized growth,"locus YDR502C, strain sam2, stronger effect = lower value",0.834 (active)
same,normalized growth,"locus YEL003W, strain gim4, stronger effect = lower value",0.988 (inactive)
same,normalized growth,"locus YEL037C, strain rad23, stronger effect = lower value",1.02 (inactive)
same,normalized growth,"locus YEL061C, strain CIN8 (second series), stronger effect = lower value",1.04 (inactive)
same,normalized growth,"locus YEL061C, strain CIN8, stronger effect = lower value",1.06 (inactive)
same,normalized growth,"locus YER015W, strain faa2, stronger effect = lower value",0.947 (inactive)
same,normalized growth,"locus YER016W, strain bim1, stronger effect = lower value",1 (inactive)
same,normalized growth,"locus YER110C, stronger effect = lower value",0.992 (inactive)
same,normalized growth,"locus YER111C, strain swi4, stronger effect = lower value",1.02 (inactive)
same,normalized growth,"locus YER155C, strain BEM2 (second series), stronger effect = lower value",1.02 (inactive)
same,normalized growth,"locus YER155C, strain BEM2, stronger effect = lower value",1.01 (inactive)
same,normalized growth,"locus YER167W, strain BCK2, stronger effect = lower value",0.829 (active)
same,normalized growth,"locus YFR010W, strain ubp6, stronger effect = lower value",1.03 (inactive)
same,normalized growth,"locus YGL078C, strain dbp3, stronger effect = lower value",0.976 (inactive)
same,normalized growth,"locus YGL086W, strain mad1, stronger effect = lower value",0.954 (inactive)
same,normalized growth,"locus YGL167C, strain pmr1, stronger effect = lower value",0.961 (inactive)
same,normalized growth,"locus YGL173C, strain kem1, stronger effect = lower value",1.01 (inactive)
same,normalized growth,"locus YGL227W, strain vid30, stronger effect = lower value",1.06 (inactive)
same,normalized growth,"locus YGL240W, strain doc1, stronger effect = lower value",0.994 (inactive)
same,normalized growth,"locus YGL248W, strain PDE1, stronger effect = lower value",0.818 (active)
same,normalized growth,"locus YGL253W, strain hxk2, stronger effect = lower value",0.891 (active)
same,normalized growth,"locus YGR078C, strain PAC10, stronger effect = lower value",0.821 (active)
same,normalized growth,"locus YGR135W, strain pre9, stronger effect = lower value",0.787 (active)
same,normalized growth,"locus YGR229C, strain SMI1, stronger effect = lower value",0.523 (active)
same,normalized growth,"locus YGR252W, strain gcn5, stronger effect = lower value",0.742 (active)
same,normalized growth,"locus YHR013C, strain ard1, stronger effect = lower value",0.955 (inactive)
same,normalized growth,"locus YHR027C, strain rpn1, stronger effect = lower value",0.99 (inactive)
same,normalized growth,"locus YHR030C, strain SLT2, stronger effect = lower value",0.94 (inactive) and 0.973 (inactive)
same,normalized growth,"locus YHR079C, strain IRE1 (second series), stronger effect = lower value",0.951 (inactive)
same,normalized growth,"locus YHR079C, strain IRE1, stronger effect = lower value",0.949 (inactive)
same,normalized growth,"locus YHR094C, strain hxt1, stronger effect = lower value",1 (inactive)
same,normalized growth,"locus YHR129C, strain ARP1, stronger effect = lower value",0.876 (active)
same,normalized growth,"locus YHR142W, strain chs7, stronger effect = lower value",0.919 (inactive)
same,normalized growth,"locus YHR200W, strain rpn10, stronger effect = lower value",0.973 (inactive)
same,normalized growth,"locus YIL066C, strain RNR3, stronger effect = lower value",0.896 (inactive)
same,normalized growth,"locus YIL073C, strain SPO22, stronger effect = lower value",0.904 (inactive)
same,normalized growth,"locus YIL125W, strain kgd1, stronger effect = lower value",1.01 (inactive)
same,normalized growth,"locus YIR030C, strain dcg1, stronger effect = lower value",0.985 (inactive)
same,normalized growth,"locus YJL092W, strain hpr5, stronger effect = lower value",1.02 (inactive)
same,normalized growth,"locus YJL095W, strain BCK1 (second series), stronger effect = lower value",0.994 (inactive)
same,normalized growth,"locus YJL095W, strain BCK1, stronger effect = lower value",0.657 (active) and 1.01 (inactive)
same,normalized growth,"locus YJL115W, strain asf1, stronger effect = lower value",1.02 (inactive)
same,normalized growth,"locus YJL129C, strain trk1, stronger effect = lower value",0.896 (inactive)
same,normalized growth,"locus YJL134W, strain LCB3, stronger effect = lower value",0.996 (inactive)
same,normalized growth,"locus YJL154C, strain vps35, stronger effect = lower value",1.01 (inactive)
same,normalized growth,"locus YJL164C, strain tpk1, stronger effect = lower value",1 (inactive)
same,normalized growth,"locus YJL166W, strain qcr8, stronger effect = lower value",0.931 (inactive)
same,normalized growth,"locus YJL168C, strain set2, stronger effect = lower value",0.998 (inactive)
same,normalized growth,"locus YJL187C, strain SWE1 (second series), stronger effect = lower value",0.849 (active)
same,normalized growth,"locus YJL187C, strain SWE1, stronger effect = lower value",0.975 (inactive)
same,normalized growth,"locus YJR043C, strain POL32, stronger effect = lower value",0.872 (inactive)
